CHT allo act: allosterically activates the human high affinity choline transporter | B-score at 10 µM | CHT-expressing cells, membrane potential dye, choline EC20; stronger effect = higher value; LV-AA mutant CHT in HEK293 cells | Q9GZV3 | 310,000 tested, 0.49% active | AID 488977;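 active = initial fluorescence not abnormally high and integrated response B-score, plate-corrected, over 3 SD above library mean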
ANO1 block: mouse TMEM16A channel inhibition, primary screen | Q8BHY3 | HEK293 TMEM16A/YFP iodide influx fluorescence, ionomycin | normalized B-score (activity score, 25-100; higher = stronger inhibition) at 10 µM | 310,000 tested, 1.2% active | AID 588511;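 active = ratio plate-corrected score three or more library SD toward inhibition, starting fluorescence score within five deviations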;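 also: score derived from kinetic fluorescence span divided by baseline fluorescence per well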
Target sequence (Q8BHY3 whole entry, looked up): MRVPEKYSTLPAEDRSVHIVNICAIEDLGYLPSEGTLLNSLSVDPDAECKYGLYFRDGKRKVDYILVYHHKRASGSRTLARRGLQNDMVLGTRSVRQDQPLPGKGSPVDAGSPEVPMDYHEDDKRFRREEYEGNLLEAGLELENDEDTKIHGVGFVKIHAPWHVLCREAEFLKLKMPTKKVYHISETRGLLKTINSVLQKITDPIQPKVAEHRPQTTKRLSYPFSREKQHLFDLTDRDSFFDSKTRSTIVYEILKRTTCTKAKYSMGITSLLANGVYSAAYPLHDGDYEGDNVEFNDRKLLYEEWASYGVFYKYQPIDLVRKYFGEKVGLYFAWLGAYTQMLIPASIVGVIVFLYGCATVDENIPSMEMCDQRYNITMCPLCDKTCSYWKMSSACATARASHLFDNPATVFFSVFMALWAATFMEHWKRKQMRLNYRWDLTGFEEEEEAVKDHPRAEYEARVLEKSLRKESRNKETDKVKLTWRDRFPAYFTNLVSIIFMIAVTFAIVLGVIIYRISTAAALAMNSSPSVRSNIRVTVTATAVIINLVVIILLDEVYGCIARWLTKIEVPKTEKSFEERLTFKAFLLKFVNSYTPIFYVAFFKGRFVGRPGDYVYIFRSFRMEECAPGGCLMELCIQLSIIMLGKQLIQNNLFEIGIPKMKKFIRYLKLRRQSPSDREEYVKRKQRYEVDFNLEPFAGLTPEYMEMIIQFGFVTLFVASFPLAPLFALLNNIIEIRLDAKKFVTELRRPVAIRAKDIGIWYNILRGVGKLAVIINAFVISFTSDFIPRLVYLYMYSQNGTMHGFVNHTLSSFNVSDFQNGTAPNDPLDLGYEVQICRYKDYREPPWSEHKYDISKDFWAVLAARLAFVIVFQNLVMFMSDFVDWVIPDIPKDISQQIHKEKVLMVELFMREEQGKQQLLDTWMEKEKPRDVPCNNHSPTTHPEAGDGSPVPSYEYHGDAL
TMEM16A act: mouse TMEM16A channel activation, primary screen. Q8BHY3. HEK293 TMEM16A/YFP-H148Q/I152L, iodide quench fluorescence; stronger effect = lower value. B-score at 10 µM. 340,000 tested, 0.3% active. AID 623877;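 active = fluorescence-ratio B-score plate-corrected deviation score at least 3 library SD below zero, with starting fluorescence score within 5 deviations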;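 also: channel opened by trigger with iodide after compound preincubation; score built on the fluorescence ratio of max minus min over baseline; more negative score means more quench and so TMEM16A activation or potentiation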
Kir21 inh: blocks the mouse Kir2.1 inward-rectifier potassium channel. P35561. HEK293-Kir2.1, FluxOR thallium flux fluorescence; stronger effect = lower value. B-score at 10 µM. 310,000 tested, 0.85% active. AID 1672;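 active = fluorescence ratio B-score at or below minus 3 SD of library scores, with starting-brightness B-score within 2 SD, cut at about -4.2 in these data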;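 also: channel flux triggered by added potassium and thallium sulfate stimulus; B-score of peak minus minimum fluorescence over baseline after thallium stimulus; more negative B-score means stronger Kir2.1 block with less thallium influx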
CHT block: inhibitors of human choline transporter CHT. Q9GZV3. CHT-expressing cells, membrane potential dye, choline response; stronger effect = lower value. B-score at 10 µM. 310,000 tested, 0.86% active;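 active = B-score over 3 SD under the library average, and starting fluorescence ratio not unusually high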;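 also: choline stimulus applied at its EC90 after an EC20 pre-addition; B-score computed on integrated fluorescence ratio after choline addition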
Rce1 inhib: blocks yeast Ras-converting enzyme; calls only; 290,000 tested, 0.27% active; Q03530; yeast membranes, quenched prenylated peptide cleavage fluorescence; AID 2563;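 active = fall in fluorescence gain of 50% or more versus controls, with final raw signal at or below 3038400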;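 also: plate controls were neutral control wells for no effect and wells lacking membranes for full effect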
CHT act confirm: human CHT activation, confirmatory screen; shares compounds with CHT allo act; CHT-expressing cells, membrane potential dye fluorescence (FDSS); % of choline EC20–EC90 response window; HEK293 expressing CHT LV-AA mutant; choline added at its EC20; activation, % at 10 µM; 2,500 tested, 91% active;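 active = primary screen active, with duplicate mean activation above negative control mean plus 3 SD, cut at about 11% in these data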
HEK293 MP dye: activity in parental HEK293 cells lacking CHT; ratio readout change at 10 µM, hits read low; shares compounds with CHT allo act; 2,500 tested, 62% active; membrane potential dye fluorescence (FDSS); measured after EC20 choline addition;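 active = duplicate-averaged ratio beyond 3 SD from buffer wells, up or down, though filed actives are nearly all decreases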
Starred values were filed as active, the others as inactive; i = inactive; · = not tested or not shown. Only some compounds are listed: those with a hit (about 3.2% of all), similar ones and a draw of the others.

SMILES | CHT allo act | ANO1 block | TMEM16A act | Kir21 inh | CHT block | Rce1 inhib | CHT act confirm | HEK293 MP dye
CC1(C)Cc2c(C#N)c(OCC(=O)c3ccc(Cl)cc3)nc(-c3ccco3)c2CO1 | 13* | i | i | -0.26 | i | i | 9 | i
CC12CCC(=O)N1C(C(=O)Nc1nc(-c3ccccc3Cl)cs1)CS2 (configuration not stated) | i | i | i | 1.1 | i | i | · | ·
O=c1c2cnn(-c3ccccc3)c2nc(-c2cccs2)n1-c1ccc(Br)cc1 | i | i | i | -2.6 | i | i | 14* | i
Clc1ccc(-c2csc(N3CCC(c4ccccc4)C3)n2)cc1 (configuration not stated) | i | i | i | -0.06 | i | i | · | ·
Cc1nnc(NC(=O)CCC(=O)N2CCN(S(=O)(=O)c3cc([N+](=O)[O-])ccc3C)CC2)s1 | · | · | i | · | · | · | · | ·
C[n+]1cccc2c(Br)ccc([O-])c21 | 6.4* | i | i | -0.86 | i | i | 58* | -48*
O=C(CSc1nc2ccccc2n1Cc1ccccc1Cl)N/N=C/c1ccccc1C(=O)O | i | i | i | 1.4 | i | i | · | ·
CC1(C)CC(C(CCN(Cc2ccccc2)C(=O)c2ccco2)c2ccc(F)cc2)CCO1 (configuration not stated) | 9.7* | i | i | 1.4 | i | i | 56* | i
CCOC(=O)c1c(-c2ccccc2)csc1NC(=O)CSc1nncs1 | i | i | i | -0.11 | i | i | 28* | i
COc1ccc(NC(=O)c2ccc3c(c2)C(=O)N(Cc2cccnc2)C3=O)cc1 | i | i | i | 0.2 | i | i | · | ·
CC(CCc1ccccc1)NC(=O)CNC(=O)N1CC(=O)Nc2ccccc21 (configuration not stated) | i | i | i | -0.5 | i | i | · | ·
CCOc1ccccc1NC(=O)CSc1nnc(-c2ccco2)o1 | 16* | i | i | 1.4 | i | i | 7 | i
CC(C)CNC(=O)c1cnn2c(C(F)(F)F)cc(C(F)(F)F)nc12 | i | i | i | -0.22 | i | i | · | ·
CN1C(=O)C(O)(C2COC(C)(C)CC2=O)c2cc(Br)ccc21 (configuration not stated) | 6.8* | i | i | 1.8 | i | i | 8 | i
Cc1c(C)n(CCN(C)C)c2ncnc(NCc3ccccc3)c12 | i | i | i | -0.33 | i | i | 46* | -48*
CCOC(=O)C1(CCc2ccccc2)CCN(Cc2cc(OC)c(OC)cc2OC)CC1 | 10* | i | i | -0.52 | i | i | 56* | i
O=C(c1ccccc1)c1cc([N+](=O)[O-])ccc1N1CCOCC1 | i | i | i | -1.3 | i | i | 57* | i
Cc1cc(NC(=O)CN(C)S(=O)(=O)c2cccc(Cl)c2)no1 | i | i | i | -0.53 | i | i | · | ·
Cc1cc(OCC(=O)NCCN2CCOCC2)c2c(C)c(C)c(=O)oc2c1 | i | i | i | -0.75 | i | i | 56* | -54*
CN(CC(=O)Nc1c(Cl)cccc1Cl)C(=O)c1cc(S(=O)(=O)N(C)C)ccc1N1CCCC1 | i | i | i | -0.34 | i | i | · | ·
O=C(COc1ccc([N+](=O)[O-])cc1)Nc1ccncc1 | i | i | i | 1.9 | i | i | 45* | -48*
CCOc1ccc(N2C(=O)C(C)CNC2=S)cc1 (configuration not stated) | · | · | i | · | · | · | · | ·
COc1ccc(C(=O)NNC(=S)NC(=O)c2ccc(OC)cc2)cc1 | i | i | i | -1.1 | i | i | · | ·
COc1cc(NC(=O)CSCc2cnn(-c3ccccc3)c2-n2cccc2)cc(OC)c1 | i | i | i | -1.5 | i | i | · | ·
CCCCN(C)CCNS(=O)(=O)c1ccc2c(c1)n(C)c(=O)c(=O)n2C | 17* | i | i | -0.12 | i | i | 76* | -84*
COc1ccc(OC)c(NS(=O)(=O)c2ccc(N3CCCC3=O)cc2)c1 | 9.1* | i | i | 0.37 | i | i | 37* | i

Bioassay records as filed in PubChem.
